Measurements reported in the supplement of paper PMC10849652.
Of roughly 8,800 targets only a part is listed; those with a hit were picked by preference. About 0.5% of all pairs of compound and target were hits.

Columns and labels:
Assay in all cases: log2 fold change, soluble protein after heating vs DMSO (PISA); higher = thermal stabilisation; K562 lysate, 10 uM; active = over 0.2 and 3.5 SD of the protein, either way, in both replicates (recomputed)
[1] = compound: C1=CC=C(C=C1)[C@H](COC2=CC3=C(C=C2)NC(=O)N3)NC(=O)C4=CC=CN(C4=O)CC5=CC(=C(C=C5)F)F
How it was run: (§1)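 Log-two fold change in thermal stability relative to solvent controls is reported from duplicates. For each sample, crude K562 extract from dounce-homogenised pellets in PBS pH 7.4 with 1 mM MgCl2, at 1 mg/mL protein, was treated with 10 μM compound for 30 min. Aliquots heated for 3 min across 48°C-58°C were pooled, brought to 0.5% NP-40 at 4°C and cleared at 21,000xg for 90 min. The supernatant was quantified by TMTpro 16plex LC-MS/MS with channel sums equalised.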

[2] = compound: CC1=C(SC2=C1C(=N[C@H](C3=NN=C(N32)C)CC(=O)N)C4=CC=C(C=C4)Cl)C
How it was run: as §1

[3] = compound: CC1=C2C(=CC=C1)N=C(N(C2=O)C3=CC=CC=C3C)CN4C=NC5=C(N=CN=C54)N
How it was run: as §1

[4] = compound: Cc1sc2c(c1C)C(c1ccc(Cl)cc1)=N[C@@H](CC(=O)OC(C)(C)C)c1nnc(C)n1-2
How it was run: as §1

[5] = compound: c1ccc([C@@H]2C[C@H]2NC2CCNCC2)cc1
How it was run: as §1

Measured: log2 fold change

KLC1 isoform 10 (UniProt Q07866)
inactive: [1] -0.094 | [2] -0.063

KNOP1 (UniProt Q1ED39)
UniProt Q1ED39, sequence (Q1ED39 whole entry, looked up): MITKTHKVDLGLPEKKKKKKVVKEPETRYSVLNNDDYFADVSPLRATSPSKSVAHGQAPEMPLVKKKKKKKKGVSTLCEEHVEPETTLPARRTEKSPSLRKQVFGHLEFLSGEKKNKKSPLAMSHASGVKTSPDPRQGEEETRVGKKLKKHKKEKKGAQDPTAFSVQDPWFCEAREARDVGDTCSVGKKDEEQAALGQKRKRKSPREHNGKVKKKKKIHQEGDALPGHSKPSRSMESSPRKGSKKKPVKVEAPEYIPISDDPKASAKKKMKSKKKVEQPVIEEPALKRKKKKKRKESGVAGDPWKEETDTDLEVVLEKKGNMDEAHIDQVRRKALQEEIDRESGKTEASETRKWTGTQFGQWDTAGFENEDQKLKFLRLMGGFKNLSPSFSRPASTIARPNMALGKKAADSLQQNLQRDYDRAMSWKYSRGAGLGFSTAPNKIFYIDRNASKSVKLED
inactive: [1] 0.078 | [2] 0.029 | [3] 0.177 | [4] -0.162 | [5] 0.032

LPCAT1 (UniProt Q8NF37)
UniProt Q8NF37, sequence (Q8NF37 whole entry, looked up): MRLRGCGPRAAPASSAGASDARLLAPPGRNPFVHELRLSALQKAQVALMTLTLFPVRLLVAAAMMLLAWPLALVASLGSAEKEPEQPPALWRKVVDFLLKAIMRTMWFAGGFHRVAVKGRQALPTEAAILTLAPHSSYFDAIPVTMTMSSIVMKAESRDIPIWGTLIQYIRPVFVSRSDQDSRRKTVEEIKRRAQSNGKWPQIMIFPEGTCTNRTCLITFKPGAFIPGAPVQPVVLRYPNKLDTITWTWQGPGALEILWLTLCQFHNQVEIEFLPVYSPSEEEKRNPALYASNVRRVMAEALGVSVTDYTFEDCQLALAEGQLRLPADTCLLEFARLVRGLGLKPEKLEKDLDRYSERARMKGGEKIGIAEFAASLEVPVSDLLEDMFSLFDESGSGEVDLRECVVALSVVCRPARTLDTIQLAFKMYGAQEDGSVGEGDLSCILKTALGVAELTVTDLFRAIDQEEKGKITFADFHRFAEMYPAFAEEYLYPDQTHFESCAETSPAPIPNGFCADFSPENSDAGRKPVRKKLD
inactive: [1] -0.071 | [2] 0.056 | [3] 0.066 | [4] 0 | [5] -0.115

MINDY1 isoform 3 (UniProt Q8N5J2)
UniProt Q8N5J2, sequence (Q8N5J2 whole entry, looked up): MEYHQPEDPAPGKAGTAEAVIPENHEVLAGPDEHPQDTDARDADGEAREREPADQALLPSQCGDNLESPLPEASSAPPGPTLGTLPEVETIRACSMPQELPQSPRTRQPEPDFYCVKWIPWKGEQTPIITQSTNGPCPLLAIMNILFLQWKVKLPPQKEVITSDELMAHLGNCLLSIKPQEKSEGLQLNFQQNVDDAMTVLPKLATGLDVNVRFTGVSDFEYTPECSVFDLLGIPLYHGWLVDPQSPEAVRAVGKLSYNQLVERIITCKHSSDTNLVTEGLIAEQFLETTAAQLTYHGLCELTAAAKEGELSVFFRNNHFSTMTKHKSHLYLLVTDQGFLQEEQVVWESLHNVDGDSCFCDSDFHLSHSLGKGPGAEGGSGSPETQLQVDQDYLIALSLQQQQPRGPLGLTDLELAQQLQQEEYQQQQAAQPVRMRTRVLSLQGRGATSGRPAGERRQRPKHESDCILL
inactive: [1] 0.017 | [2] 0.061 | [3] -0.003 | [4] 0.028

KRIT1 (UniProt O00522)
UniProt O00522, sequence (O00522 whole entry, looked up): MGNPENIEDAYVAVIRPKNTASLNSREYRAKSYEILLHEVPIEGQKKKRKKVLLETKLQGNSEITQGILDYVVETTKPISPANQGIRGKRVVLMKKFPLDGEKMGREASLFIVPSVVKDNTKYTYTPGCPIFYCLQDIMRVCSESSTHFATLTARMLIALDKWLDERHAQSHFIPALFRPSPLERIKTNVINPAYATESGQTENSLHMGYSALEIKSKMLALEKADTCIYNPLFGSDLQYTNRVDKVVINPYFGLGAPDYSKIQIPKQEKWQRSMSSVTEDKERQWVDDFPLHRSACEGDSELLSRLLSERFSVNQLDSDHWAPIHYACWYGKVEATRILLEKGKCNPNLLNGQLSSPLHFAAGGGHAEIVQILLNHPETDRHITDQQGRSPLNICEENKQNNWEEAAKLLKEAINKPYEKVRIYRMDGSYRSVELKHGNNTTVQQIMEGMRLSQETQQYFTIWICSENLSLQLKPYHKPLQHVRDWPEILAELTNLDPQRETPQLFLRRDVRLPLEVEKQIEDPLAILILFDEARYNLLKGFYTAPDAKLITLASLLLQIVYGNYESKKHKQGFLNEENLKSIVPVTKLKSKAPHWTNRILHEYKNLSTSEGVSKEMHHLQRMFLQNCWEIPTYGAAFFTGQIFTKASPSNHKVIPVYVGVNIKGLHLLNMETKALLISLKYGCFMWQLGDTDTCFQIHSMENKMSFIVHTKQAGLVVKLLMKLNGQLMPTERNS
inactive: [1] -0.026 | [2] -0.041 | [3] 0.099 | [4] -0.082

LSS (UniProt P48449)
inactive: [1] 0.016 | [2] -0.083 | [3] 0.014 | [4] -0.012 | [5] -0.007

LUC7L (UniProt Q9NQ29)
UniProt Q9NQ29, sequence (Q9NQ29 whole entry, looked up): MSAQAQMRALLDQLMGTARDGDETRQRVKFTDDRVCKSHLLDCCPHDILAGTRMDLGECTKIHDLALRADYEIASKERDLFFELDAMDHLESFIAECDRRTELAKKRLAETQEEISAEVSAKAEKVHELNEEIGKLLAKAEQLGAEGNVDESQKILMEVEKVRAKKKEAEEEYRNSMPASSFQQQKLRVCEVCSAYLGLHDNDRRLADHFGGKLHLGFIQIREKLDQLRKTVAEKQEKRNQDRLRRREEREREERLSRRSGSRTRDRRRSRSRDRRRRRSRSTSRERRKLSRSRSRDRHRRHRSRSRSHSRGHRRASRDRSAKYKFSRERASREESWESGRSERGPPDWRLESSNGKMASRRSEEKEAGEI
inactive: [1] 0.011 | [2] 0.013 | [3] 0.006 | [4] 0.003 | [5] 0.055

MED12 isoform 2 (UniProt Q93074)
UniProt Q93074, sequence (Q93074 whole entry, looked up): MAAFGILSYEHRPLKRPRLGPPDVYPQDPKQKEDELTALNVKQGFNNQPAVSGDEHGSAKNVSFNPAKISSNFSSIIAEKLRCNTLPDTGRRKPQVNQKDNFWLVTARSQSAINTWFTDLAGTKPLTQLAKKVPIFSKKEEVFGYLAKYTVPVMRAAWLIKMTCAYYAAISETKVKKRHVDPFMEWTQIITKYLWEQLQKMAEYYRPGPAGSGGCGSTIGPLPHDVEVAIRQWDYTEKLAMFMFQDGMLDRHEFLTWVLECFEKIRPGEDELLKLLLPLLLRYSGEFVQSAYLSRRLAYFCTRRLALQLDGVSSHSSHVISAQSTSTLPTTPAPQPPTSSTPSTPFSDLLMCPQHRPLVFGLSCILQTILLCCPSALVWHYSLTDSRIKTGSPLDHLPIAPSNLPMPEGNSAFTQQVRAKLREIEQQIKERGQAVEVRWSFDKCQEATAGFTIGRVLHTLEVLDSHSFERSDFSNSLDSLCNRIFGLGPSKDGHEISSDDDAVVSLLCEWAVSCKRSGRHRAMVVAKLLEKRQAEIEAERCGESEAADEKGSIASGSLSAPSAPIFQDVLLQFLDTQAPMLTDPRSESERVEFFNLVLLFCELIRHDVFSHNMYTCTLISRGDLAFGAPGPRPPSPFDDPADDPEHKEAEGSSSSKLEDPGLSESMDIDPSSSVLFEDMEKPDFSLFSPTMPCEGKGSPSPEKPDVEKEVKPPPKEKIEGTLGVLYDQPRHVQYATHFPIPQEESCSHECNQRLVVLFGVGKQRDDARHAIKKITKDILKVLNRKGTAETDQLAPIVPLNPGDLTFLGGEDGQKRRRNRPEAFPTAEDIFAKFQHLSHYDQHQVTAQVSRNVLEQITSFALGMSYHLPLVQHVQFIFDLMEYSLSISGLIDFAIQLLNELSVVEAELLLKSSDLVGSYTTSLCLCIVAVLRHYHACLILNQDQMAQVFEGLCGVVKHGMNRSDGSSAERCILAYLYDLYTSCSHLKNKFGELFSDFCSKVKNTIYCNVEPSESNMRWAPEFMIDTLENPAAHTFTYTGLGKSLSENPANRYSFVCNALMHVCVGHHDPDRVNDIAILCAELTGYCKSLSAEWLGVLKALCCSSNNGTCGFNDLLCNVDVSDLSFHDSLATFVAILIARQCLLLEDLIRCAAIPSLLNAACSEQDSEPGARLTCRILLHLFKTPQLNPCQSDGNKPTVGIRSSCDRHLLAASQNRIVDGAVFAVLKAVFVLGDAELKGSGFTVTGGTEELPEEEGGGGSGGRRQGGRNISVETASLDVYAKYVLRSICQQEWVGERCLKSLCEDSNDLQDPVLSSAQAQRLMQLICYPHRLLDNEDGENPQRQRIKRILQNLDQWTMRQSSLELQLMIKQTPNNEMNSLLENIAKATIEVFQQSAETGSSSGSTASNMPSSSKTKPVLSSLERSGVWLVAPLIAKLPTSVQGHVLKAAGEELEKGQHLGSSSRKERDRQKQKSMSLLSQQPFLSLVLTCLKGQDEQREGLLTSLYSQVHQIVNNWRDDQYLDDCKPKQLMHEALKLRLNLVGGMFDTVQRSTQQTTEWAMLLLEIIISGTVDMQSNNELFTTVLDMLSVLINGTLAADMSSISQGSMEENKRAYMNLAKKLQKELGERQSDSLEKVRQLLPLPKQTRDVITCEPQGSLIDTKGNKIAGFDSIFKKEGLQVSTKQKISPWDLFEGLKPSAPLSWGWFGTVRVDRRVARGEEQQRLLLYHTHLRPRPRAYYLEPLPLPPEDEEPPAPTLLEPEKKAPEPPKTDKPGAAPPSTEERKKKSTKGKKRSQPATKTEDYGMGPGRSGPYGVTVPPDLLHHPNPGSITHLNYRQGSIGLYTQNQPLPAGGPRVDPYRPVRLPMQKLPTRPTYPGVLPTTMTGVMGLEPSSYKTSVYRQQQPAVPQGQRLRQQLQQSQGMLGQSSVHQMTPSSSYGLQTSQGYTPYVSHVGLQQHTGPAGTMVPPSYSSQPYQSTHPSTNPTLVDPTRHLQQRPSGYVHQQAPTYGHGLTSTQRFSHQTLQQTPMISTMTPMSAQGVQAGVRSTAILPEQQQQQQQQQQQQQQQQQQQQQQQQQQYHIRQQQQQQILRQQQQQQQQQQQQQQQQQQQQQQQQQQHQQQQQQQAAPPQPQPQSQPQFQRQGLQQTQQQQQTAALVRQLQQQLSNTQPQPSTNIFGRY
inactive: [1] 0.013 | [2] -0.024 | [3] -0.019 | [4] 0.042 | [5] 0.031

MAP4 (UniProt E7EVA0)
inactive: [1] -0.024 | [2] -0.002 | [3] 0.037 | [4] -0.018 | [5] -0.041

MIF (UniProt P14174)
UniProt P14174, sequence (P14174 whole entry, looked up): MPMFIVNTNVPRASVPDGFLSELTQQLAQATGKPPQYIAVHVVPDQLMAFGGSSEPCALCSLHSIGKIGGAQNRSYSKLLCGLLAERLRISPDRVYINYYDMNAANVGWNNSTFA
inactive: [1] 0.046 | [2] 0.022 | [3] -0.043 | [4] -0.013 | [5] -0.09
